A selection: hits, their analogues and other compounds. The true share with any hit is near 2.7%.
gsp ag = gsp mutant agonism | Potency, µM (doses to about 76.9 µM), for inactives: at the highest dose activation (cAMP increase), actives largely listed as activators | AID 624287 | 0.13% of 340,000 active | gsp mutant cells, cAMP HTRF, 30 min; active means well fitted activation curve with a large enough effect; inconclusive means small, poorly fitted or top-dose-only effect, or another doubt; inactive means no such curve, though single readings can be large or run the other way; cell line not stated here;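 further: phosphodiesterase inhibitor Ro 20-1724 added with compounds to block cAMP breakdown; potency means the concentration at half of the fitted maximal effect; nearly all actives have a fitted effect of over 60% in size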
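Cells stably selected in G418 were plated at 2000/well, grown 16-24 hr, then given compounds in DMSO with the PDE inhibitor […] (300 uM solution added) for 30 min at 37C; cAMP was read by HTRF.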
RXFP1 antagonist = RXFP1 (human) relaxin receptor antagonism; HEK293-RXFP1, relaxin-stimulated cAMP HTRF, 30 min; stronger effect = lower value; activity change, negative = inhibition, % at 57.5 µM; 0.59% of 350,000 active;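 active means activity change of -60% or lower, but not beyond a set lower limit; inconclusive means change between -60% and -40%, or beyond the set limit; inactive means change above -40%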; further: on the % scale 0 is the no-effect control and ±100 the full control effect
Target sequence (Q9HBX9 whole entry, looked up): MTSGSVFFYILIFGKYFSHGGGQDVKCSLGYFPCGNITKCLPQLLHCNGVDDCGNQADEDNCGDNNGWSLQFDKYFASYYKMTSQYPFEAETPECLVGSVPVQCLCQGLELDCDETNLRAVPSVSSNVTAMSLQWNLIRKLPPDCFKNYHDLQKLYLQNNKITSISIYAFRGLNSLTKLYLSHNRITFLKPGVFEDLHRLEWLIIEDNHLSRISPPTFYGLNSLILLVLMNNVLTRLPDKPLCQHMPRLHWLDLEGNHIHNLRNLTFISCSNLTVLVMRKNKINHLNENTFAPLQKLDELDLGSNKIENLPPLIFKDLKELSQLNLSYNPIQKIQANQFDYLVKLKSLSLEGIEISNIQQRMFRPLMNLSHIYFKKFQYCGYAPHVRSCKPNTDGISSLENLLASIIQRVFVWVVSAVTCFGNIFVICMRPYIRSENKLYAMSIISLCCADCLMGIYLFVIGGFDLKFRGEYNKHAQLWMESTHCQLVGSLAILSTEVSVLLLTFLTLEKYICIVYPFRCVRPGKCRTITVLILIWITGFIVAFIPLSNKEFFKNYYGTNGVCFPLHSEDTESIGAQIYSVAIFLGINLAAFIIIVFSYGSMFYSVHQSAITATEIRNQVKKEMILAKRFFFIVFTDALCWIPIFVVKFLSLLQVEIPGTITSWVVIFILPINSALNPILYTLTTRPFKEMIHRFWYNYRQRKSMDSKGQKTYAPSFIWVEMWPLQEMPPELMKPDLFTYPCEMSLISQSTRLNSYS
pAkt inh = inhibitors of Akt phosphorylation | 0.32% of 360,000 active | Neuro2A IGF-stimulated pAkt S473 HTRF, 20 min; stronger effect = lower value | AID 651550 | activity change, % for hits at 50 µM; in the data active means activity change below about -80%; inconclusive means mostly about -51% to -80%; further: on the % scale 0 is the no-effect control and ±100 the full control effect
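Neuro2A cells in DMEM with 0.5% FBS, overnight at 37 deg C, given compound at single 50 µM final, then IGF (6 nM final) for 20 min at 37 deg C. Lysed; phospho-Akt Ser473 by HTRF after 24 h, 665/615 ratio.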
gsp antagonist = antagonizes gsp, the McCune-Albright syndrome mutation; Potency, µM (titrated, usually from 76.9 µM), without a hit: at the highest dose activity change, negative = inhibition, usual class: inhibitors; 0.4% of 340,000 active; AID 624288; gsp-mutant cells, cAMP HTRF, 30 min; calls by dose curve; cell line not stated here;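 further: intracellular cAMP measured with PDE inhibitor Ro 20-1724 present during compound exposure; potency means the concentration at half of the fitted maximal effect; on the % scale 0 is the no-effect control and ±100 the full control effect; nearly all actives have a fitted effect of over 65% in size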
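HTRF cAMP measurement after 30 min RT detection following 30 min, 37C compound treatment alongside […] (added as 300 uM solution) in G418-selected cells seeded at 2000/well and grown 16–24 h.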
RXFP1 ag = agonists of human relaxin receptor RXFP1; Q9HBX9; HEK293T-RXFP1 cAMP TR-FRET, 30 min; response scale: percent of porcine relaxin response, buffer zero; Potency, µM (series often up to 57.5 µM), inactives show at the top dose activation, hits mostly activators; 0.3% of 370,000 active; active means well fitted activation curve with a large enough effect; inconclusive means small, poorly fitted or top-dose-only effect; further: potency means the concentration at half of the fitted maximal effect; on the % scale 0 is the no-effect control and ±100 the full control effect; nearly all actives have a fitted effect of over 60% in size
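HEK293 cells stably expressing RXFP1, treated 30 min at 37C with compounds plus PDE4 inhibitor Ro 20174; cAMP measured by HTRF TR-FRET. Normalized to buffer and 29 nM porcine relaxin; EC50 by Hill fit.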
ClpP mod = qHTS Assay for Activators of ClpP | AID 651965, 2013 | purified B. subtilis ClpP, FRET peptide cleavage, 20 min | 1.9% of 340,000 active | Potency, µM (top dose mostly 57.5 µM), for the others: at the highest dose activity change, negative = active; active means well fitted falling curve with a large enough effect; inconclusive means small, poorly fitted or top-dose-only effect; inactive means no such curve, though single readings can be large or run the other way; further: potency means the concentration at half of the fitted maximal effect; the source files actives as falling curves though it sought activators and does not explain the sign; nearly all actives have a fitted effect of over 65% in size
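FRET quenching reversal measured ClpP activation: 10 microg/mL B. subtilis ClpP at pH 8 with the FRET-FV decapeptide, read at 430 nm after 320 nm excitation. The 20-min minus 0-min signal was scaled between DMSO/no-enzyme wells and ADEP (5.8 microM final).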
Active calls of the source: *; i = inactive; ? = inconclusive; . = no result shown; [ ] = remark or other dose.

SMILES	gsp ag	RXFP1 antagonist	pAkt inh	gsp antagonist	RXFP1 ag	ClpP mod
O=c1c2ccccc2nc(/C=C/c2ccc(Cl)cc2)n1CCO	3.6%[15.4 µM]	0.6	i	-1.9%	5.6%	31.6µM*
CCC(=O)N1CCN(c2nc3ccc(Br)cc3s2)CC1	8.7%	0.7	.	-3.3%	0.8%	1.3%
O=C(O)CCCC(=O)Nc1cccc(-c2nc3ccccc3[nH]2)c1	9.0%	1.4	i	9.7%	1.9%	25.1µM*
CCOc1cccc(/C=N/NC(=O)c2cc(-c3cccn3C)n[nH]2)c1O	1.5%[15.4 µM]	-76.9*	i	?	-3.0%	.
Cc1cccc(Nc2nc(N)c([N+](=O)[O-])c(N3CC(C)CC(C)C3)n2)c1 (configuration not stated)	-3.2%[15.4 µM]	-25.9	i	-15.3%	0.4%	1.1%
CCOc1ccccc1NC(=O)Nc1ccc2nc(N3CCN(C)CC3)cc(C)c2c1	.	-20.4	.	.	.	11.2µM*
CCOC(=O)Cn1c(=O)oc2cc(S(=O)(=O)N3CCN(c4cc(C)ccc4C)CC3)ccc21	.	?	.	.	-0.5%	0.1%
COc1ccc(N(CC(=O)NCCOc2ccccc2)S(=O)(=O)c2ccc(C)cc2)cc1	14.2%	-61.7*	i	-14.3%	-1.6%	.
COC(=O)c1ccc(COc2ccc(C(=O)c3ccccc3)cc2)o1	5.3%	-27.9	i	3.1%	0.3%	-0.5%
CC(C)Cn1cc(C(=O)NCc2cccs2)c2c3ccccc3n(C)c2c1=O	-0.5%	-17.6	.	-5.2%	2.9%	10µM*
Cc1ccc(C)c(N2CCN(C(=O)c3cccc(-n4c(C)nc5cccnc54)c3)CC2)c1	.	-69.7*	.	.	0.9%	-0.3%
O=C(O[C@H]1[C@H](Cc2ccccc2)NS(=O)(=O)[C@H]2CC3C=C[C@]12O3)c1ccc(Br)cc1	.	.	.	.	.	-2.3%
O=C1/C(=C/c2cccnc2)SC(=S)N1Cc1ccco1	-22.3%	?	i	35.5µM*	.	-5.2%
CCOC(=O)C1CCN(C(=O)Cn2c(-c3cccs3)cc3cc(Cl)ccc32)CC1	.	-10.5	.	.	4.2%	35.5µM*
COc1cccc(CNC(=O)c2cc(-c3ccc(Cl)s3)nc3ccccc23)c1	.	8.7	.	.	18.8%	3.16µM*
CCOc1cc(/C=C2/NC(=O)N(CC(=O)Nc3cccc(C)c3)C2=O)ccc1OCC(N)=O	-2.9%[15.4 µM]	-8.1	i	3.2%	0.1%	.
COc1ccc(-c2cn3cccc(C)c3n2)cc1Br	12.7%[15.4 µM]	-10.9	i	-4.3%	4.6%	?
COc1ccc(-c2csc(NC(=O)Cc3ccccc3F)n2)cc1OC	-18.3%[15.4 µM]	-5.8	i	?	0.4%	.
COc1cc(C2C(C#N)=C(N)N(Nc3ccccc3)C3=C2C(=O)CC(C)(C)C3)ccc1OCc1ccccc1 (configuration not stated)	-28.1%	-6.5	i	-5.5%	1.0%	-24.3%
O=C(Cn1nc(-c2ccccc2)ccc1=O)Nc1ccc(-n2cnnn2)cc1	2.6%[15.4 µM]	?	i	44.7µM*	-4.2%	.
CC1(C)Cc2c(c(-c3ccco3)nc3sc4c(NCC5CCCO5)ncnc4c23)CO1 (configuration not stated)	14.1%	17.5	i	7.4%	0.5%	15.8µM*
O=C(NCCc1ccccc1)c1cnc2sc(N3CCOCC3)nn2c1=O	.	2.4	.	.	7.5%	10µM*
CC12CCC(=O)N1C(C(=O)Nc1nc3ccc(S(C)(=O)=O)cc3s1)CS2 (configuration not stated)	11.4%	-2.8	i	1.7%	4.5%	-1.2%
CC(=O)NC(=S)Nc1sc2c(c1C#N)CCCCC2	14.5%[15.4 µM]	-5.5	i	?	2.6%	0.1%
COc1cccc(/C=N/Nc2nnc3c(n2)[nH]c2ccccc23)c1OC	15.7%	-60.6*	i	-7.1%	-0.7%	.
O=C(CCl)Nc1cc(SCC(O)CO)cc([N+](=O)[O-])c1 (configuration not stated)	-25.3%	-28.0	i	-1.4%	3.5%	.
